14 compounds from PubChem BioAssay (NCI) can be followed below.

Test systems include SR leukemia; RPMI-8226 leukemia; OVCAR-5 ovarian; OVCAR-4 ovarian; SK-OV-3 ovarian; IGROV1 ovarian; OVCAR-3 ovarian; HS 578T breast; NCI/ADR-RES ovarian.
What all share (experiment): NCI-60 one-dose screen, 48 h (100 = growth as untreated, 0 = no growth, -100 = all killed)
Conditions in all cases: 10 µM unless noted

About 83,000 compounds went through this panel and 20% of them were active in at least one assay; those are over-represented in the sample as a whole.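 Plates (96-well) were seeded with cells, treated with compound at one concentration, and incubated for 48 hours before percent growth was determined.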 Values without a mark were called inactive. Active and inactive are the calls of the source. Rule for the calls: active = growth percent below 10; inactive = the rest.

Consider `O=C(O)c1ccc2c(c1)C(=O)N(Cc1ccccc1)C2=O`, for which the growth with SR leukemia was 101%; with RPMI-8226 leukemia, 95.5%; in the assay on OVCAR-5 ovarian, 105%; in the assay with OVCAR-4 ovarian, 114%; with SK-OV-3 ovarian it was 106%; with IGROV1 ovarian, 106%. In addition, the growth is 103% in the assay with OVCAR-3 ovarian, 99.7% with HS 578T breast and 98% in the assay with NCI/ADR-RES ovarian.

On to `O=C(CCN1CCCC1)Nc1ccc2c(NCc3ccccc3)c3ccccc3nc2c1`, for which the growth in the assay with SR leukemia is -14.8% (active); in the assay on RPMI-8226 leukemia it was -35.3% (active); with OVCAR-5 ovarian, 14.8%; in the assay with OVCAR-4 ovarian, -13.8% (active); with SK-OV-3 ovarian, -10.9% (active); in the assay on IGROV1 ovarian it was 3.89% (active). Moreover, the growth is -33.4% (active) in the assay with OVCAR-3 ovarian, -10.7% (active) in the assay with HS 578T breast and 72.5% with NCI/ADR-RES ovarian.

In the case of `C=C1C(=O)O[C@H]2[C@H]1CC/C(CNS(=O)(=O)c1cccc3ccccc13)=C\CC[C@@]1(C)O[C@@H]21`, the growth in the assay with SR leukemia was 10.7%; with RPMI-8226 leukemia it was -16.5% (active); in the assay with OVCAR-5 ovarian, 61.9%; with OVCAR-4 ovarian, 42.8%; in the assay on SK-OV-3 ovarian, 107%; with IGROV1 ovarian, 15.4%. Moreover, the growth with OVCAR-3 ovarian was 11.1%; in the assay with HS 578T breast, 60.9%; in the assay on NCI/ADR-RES ovarian, 74.3%.

As to `Nc1c(C(=O)Nc2cccc3cnccc23)sc2nc3c(cc12)C(=O)CCC3`, the growth with SR leukemia is 59.5%; with RPMI-8226 leukemia, 88.9%; in the assay on OVCAR-5 ovarian it was 107%; in the assay on OVCAR-4 ovarian, 102%; with SK-OV-3 ovarian, 96.5%; in the assay with IGROV1 ovarian it was 87.9%. Further, the growth with OVCAR-3 ovarian was 93.4%; in the assay on HS 578T breast it was 84.3%.

With `N/C(=N\C(N)=N\c1nc2ccccc2s1)c1ccnc(Br)c1`, the growth was 25% in the assay on SR leukemia; 23.6% with RPMI-8226 leukemia; 59.1% in the assay on OVCAR-4 ovarian; 29.6% in the assay on SK-OV-3 ovarian; 25.8% in the assay on IGROV1 ovarian; 9.06% (active) in the assay on OVCAR-3 ovarian. The values for the growth in the assay on HS 578T breast and in the assay on NCI/ADR-RES ovarian were 19.3% and 20.1%, respectively.

For the compound `CCCCCCNC(=O)Oc1ccc(/C(=C(\C)c2ccccc2)c2ccc(OCCCN(C)C)cc2)cc1`, the growth is 2.09% (active) with SR leukemia; 81.6% in the assay with RPMI-8226 leukemia; 85.5% in the assay on OVCAR-5 ovarian; 86.9% with OVCAR-4 ovarian; 95.6% in the assay on SK-OV-3 ovarian; 80.4% in the assay with IGROV1 ovarian. In addition, the growth with OVCAR-3 ovarian is 89.7%; in the assay on HS 578T breast, 74%; in the assay on NCI/ADR-RES ovarian it was 81%.

Regarding `COc1ccc2c(c1)oc1c(C)c3c(c(C)c12)C(=O)N(CCN1CCOCC1)C3=O`, the growth was 85.8% with SR leukemia; 92.2% in the assay on RPMI-8226 leukemia; 103% in the assay with OVCAR-4 ovarian; 114% in the assay with SK-OV-3 ovarian; 91.4% in the assay with IGROV1 ovarian; 106% in the assay with OVCAR-3 ovarian. The figures for the growth with HS 578T breast and in the assay on NCI/ADR-RES ovarian were 102% and 104%, respectively.

On to `O=[N+]([O-])CC(c1ccccc1)c1c[nH]c2ccccc12` (stereo unspecified), for which the growth in the assay on SR leukemia is 20.2%; in the assay with RPMI-8226 leukemia, 50.7%; in the assay with OVCAR-5 ovarian, 79.4%; in the assay on OVCAR-4 ovarian, 91.5%; with SK-OV-3 ovarian it was 96.3%; with IGROV1 ovarian it was 53.7%. The growth was 64% in the assay on HS 578T breast and 26% in the assay with NCI/ADR-RES ovarian.

Take `Fc1ccc(-c2cn3c(nc4ccccc43)c(-c3ccccc3)n2)cc1`: the growth in the assay with SR leukemia is 91.5%; in the assay on RPMI-8226 leukemia it was 111%; with OVCAR-5 ovarian, 111%; in the assay on OVCAR-4 ovarian, 67.1%; in the assay with SK-OV-3 ovarian, 105%; with IGROV1 ovarian, 81.8%. Further, the growth in the assay on OVCAR-3 ovarian was 111%; with HS 578T breast it was 76.7%.

For `O=Cc1ccc(-c2cn3ccnc3c(-c3ccc4ncn(Cc5ccccc5)c4c3)n2)cc1`, the growth with SR leukemia is 52.5%; in the assay on RPMI-8226 leukemia, 17.5%; in the assay with OVCAR-5 ovarian, 102%; with OVCAR-4 ovarian it was 83.1%; with SK-OV-3 ovarian, 94.9%; in the assay with IGROV1 ovarian it was 78.7%. The growth is 76.3% in the assay with OVCAR-3 ovarian, 54.4% in the assay with HS 578T breast and 62.6% with NCI/ADR-RES ovarian.

Regarding `Nc1n[nH]c2cccc(C#Cc3cccc(C(=O)Nc4cc(CN5CCOCC5)cc(C(F)(F)F)c4)c3)c12`, the growth is 35.6% in the assay on SR leukemia; 12.9% with RPMI-8226 leukemia; 34.3% in the assay with OVCAR-5 ovarian; 33.1% in the assay on OVCAR-4 ovarian; 82.9% in the assay with SK-OV-3 ovarian; 7.98% (active) in the assay with IGROV1 ovarian. The values for the growth in the assay on OVCAR-3 ovarian, in the assay with HS 578T breast and with NCI/ADR-RES ovarian were 46.7%, 10.2% and 42.1%, respectively.

With `O=S(=O)(NCCNc1nccc(-c2c(-c3cccc(O)c3)nc3occn23)n1)c1ccc(C(F)(F)F)cc1`, the growth in the assay on SR leukemia was 110%; in the assay with RPMI-8226 leukemia, 105%; in the assay with OVCAR-5 ovarian, 138%; in the assay on OVCAR-4 ovarian it was 118%; in the assay with SK-OV-3 ovarian, 95.8%; with IGROV1 ovarian, 73.8%. The growth in the assay on OVCAR-3 ovarian is 113%; with HS 578T breast, 100%; in the assay with NCI/ADR-RES ovarian, 105%.

For the compound `Cc1ccc(-n2c3c(c(-c4ccccc4)c2-c2ccccc2)C2=NCCN2C=N3)cc1`, the growth in the assay on SR leukemia was 80%; in the assay on RPMI-8226 leukemia, 77.8%; in the assay with OVCAR-5 ovarian, 103%; in the assay with OVCAR-4 ovarian it was 78.5%; in the assay with SK-OV-3 ovarian, 94.7%; in the assay with IGROV1 ovarian, 62.6%. For the same compound, the growth is 90.5% with OVCAR-3 ovarian, 94.8% with HS 578T breast and 100% with NCI/ADR-RES ovarian.

For the compound `C=C(C)[C@@H]1CC[C@]2(C(=O)N3CCN(C)CC3)CC[C@]3(C)[C@H](CC[C@@H]4[C@@]5(C)CC[C@H](OCCC#N)C(C)(C)[C@@H]5CC[C@]43C)[C@@H]12`, the growth in the assay with SR leukemia was 3.86% (active); in the assay on RPMI-8226 leukemia, 29.7%; with OVCAR-5 ovarian, 129%; with OVCAR-4 ovarian it was 48.8%; with SK-OV-3 ovarian it was 109%; with IGROV1 ovarian it was 98.2%. Besides, the growth in the assay on OVCAR-3 ovarian is 103%; in the assay on HS 578T breast, 104%; with NCI/ADR-RES ovarian, 45.8%.
